Nrf2 ARE act – qHTS of Nrf2 Activators. Potency, µM (top dose mostly 46.1 µM), for the others: at the highest dose activation, usual class: activators. AREc32 ARE-luciferase reporter (MCF7-derived line), luminescence, 24 h. actives 0.31% (n = 410,000). AID 624171, 2012; further: potency means the concentration at half of the fitted maximal effect; % of control where 0% means no effect; nearly all actives have a fitted effect of over 65% in size
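AREc32 cells carrying an ARE-driven firefly luciferase reporter were seeded at 1000 cells/well in OPTI-MEM with 5% FBS, then exposed to compound for 24 hr at 37 deg C. Luminescence was read with Steady-Glo after 30 min at RT.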
ALOX12 inh – Primary qHTS assay for inhibitors of human arachidonate 12S-lipoxygenase (ALOX12): Round 2; purified 12hLO, xylenol orange hydroperoxide absorbance; Polyunsaturated fatty acid lipoxygenase ALOX12 (Homo sapiens), P18054; actives 1.1% (n = 580,000); Potency, µM (titrated, usually from 108 µM), for the others: at the highest dose activity change, negative = inhibition, usual class: inhibitors; AID 1671190, 2021; further: potency means the concentration at half of the fitted maximal effect; on the % scale 0 is the no-effect control and ±100 the full control effect
Target sequence (P18054 whole entry, looked up): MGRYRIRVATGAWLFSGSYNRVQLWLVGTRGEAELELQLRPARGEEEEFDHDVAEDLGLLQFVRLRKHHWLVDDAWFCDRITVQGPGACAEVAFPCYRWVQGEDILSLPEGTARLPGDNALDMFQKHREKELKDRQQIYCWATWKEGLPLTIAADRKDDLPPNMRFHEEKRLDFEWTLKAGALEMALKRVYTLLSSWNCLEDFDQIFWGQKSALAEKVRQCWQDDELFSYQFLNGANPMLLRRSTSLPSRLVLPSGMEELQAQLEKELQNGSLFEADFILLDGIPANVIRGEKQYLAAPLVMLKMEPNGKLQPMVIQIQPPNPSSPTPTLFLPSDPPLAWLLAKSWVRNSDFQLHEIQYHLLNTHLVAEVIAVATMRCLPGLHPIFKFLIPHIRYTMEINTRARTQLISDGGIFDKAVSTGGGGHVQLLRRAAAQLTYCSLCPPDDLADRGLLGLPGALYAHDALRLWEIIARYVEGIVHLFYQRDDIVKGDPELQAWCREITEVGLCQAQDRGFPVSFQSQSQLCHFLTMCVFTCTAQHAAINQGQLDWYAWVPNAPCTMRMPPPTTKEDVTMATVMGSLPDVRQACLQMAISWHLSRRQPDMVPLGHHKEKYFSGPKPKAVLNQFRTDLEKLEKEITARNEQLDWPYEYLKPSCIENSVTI
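Purified human 12hLO (150 nM final) in 25 mM Hepes, 0.01% Triton X-100, pH 7.0 was preincubated 15 min at room temperature with compound. Then 40 uM arachidonic acid was added, 30 min. Hydroperoxide was read by Fe-XO absorbance ratio 573/405 nm.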
a7 integrin act – qHTS for Activators of Integrin-Mediated Alleviation for Muscular Dystrophy; alpha7betagal myoblasts, beta-gal FDG fluorescence, 48 h; Potency, µM (doses to about 38.3 µM), for inactives: at the top dose activation, actives largely listed as activators; actives 0.064% (n = 350,000); AID 624291, 2012;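 further: potency means the concentration at half of the fitted maximal effect; 100% = response of the positive control SU9516; nearly all actives have a fitted effect of over 60% in size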
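Alpha7betagal+/- myoblasts (passage 13) were plated 16-24 hr, then exposed to compounds (1:260 dilution of DMSO stock) for 48 hours at 37C. After MPER lysis, β-galactosidase reporter activity was read as FDG fluorescence (ex 480/em 540) after 30 minutes.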
IL2 activator – qHTS of IL-2 Activators | activation, % (series mostly up to about 46 µM) | actives 0.065% (n = 360,000) | IL-2 activation reporter assay, cell-based qHTS; stimulated with anti-CD3/CD4/CD28 beads; in transgenic mouse T cells | AID 652025, 2013; in the data active means activation above about 50%; inconclusive means mostly about 30% to 49%; further: 0% is about no effect
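Quantitative HTS in unstimulated transgenic mouse T cells, with memory T cells as non-tolerant control and PMA/ionomycin as tolerance-bypass control. Compound pretreatment lasted 60 minutes before 18 h bead stimulation; EGFP/DsRed fluorescence read.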
uPA surface inh – qHTS for Inhibitors of Cell Surface uPA Generation. Potency, µM (doses to about 38.3 µM), for inactives: at the highest dose activity change, negative = inhibition, actives largely listed as inhibitors. actives 0.31% (n = 330,000). cell surface uPA generation assay, qHTS; active means well fitted inhibition curve with a large enough effect; inconclusive means small, poorly fitted or top-dose-only effect; inactive means no such curve, though single readings can be large or run the other way; tested in mouse RAW 264.7 cells; further: potency means the concentration at half of the fitted maximal effect; on the % scale 0 is the no-effect control and ±100 the full control effect; nearly all actives have a fitted effect of over 55% in size
* = called active by the depositor; ! = not active in a repeat; [ ] = another dose, or the depositor's remark. Hits are enriched below; roughly 1.5% of the tested compounds scored in any of these assays. Unless noted, the call rests on the fitted dose curve; in most records, active means well fitted curve in the direction sought with a large enough effect; inconclusive means small, poorly fitted or top-dose-only effect, or another doubt; inactive means no such curve, though single readings can be large; an effect the other way counts as inactive or inconclusive.

How did O=C1OCC(CO)(CO)N=C1NNc1ccccc1[N+](=O)[O-] do in these assays?
Nrf2 ARE act: 2%; ALOX12 inh: 11µM*; a7 integrin act: -24%; IL2 activator: -4; uPA surface inh: -6%

How did CCc1ccc(/C=C(\C#N)C(=O)Nc2sc(C(=O)N(C)C)c(C)c2C#N)s1 do in these assays?
ALOX12 inh: -48%

How did CCCCOC(=O)c1ccc(N=Nc2c(C)c(C#N)c(O)[nH]c2=O)cc1 do in these assays?
Nrf2 ARE act: 11%; ALOX12 inh: -9%; a7 integrin act: 11%; IL2 activator: 107*; uPA surface inh: -4%

Results for C[n+]1c2n(c3ccccc31)N=C(c1ccc(-c3ccccc3)cc1)CS2 ?
Nrf2 ARE act: -1%; ALOX12 inh: inconclusive; a7 integrin act: 11%; IL2 activator: -4; uPA surface inh: inconclusive

What do the screens show for `O=C(O)CCN1C(=O)/C(=C/c2ccc(-c3nc4ccccc4s3)o2)SC1=S`?
Nrf2 ARE act: 6%; ALOX12 inh: 40µM*; a7 integrin act: 0%; IL2 activator: 0; uPA surface inh: 2%

How did Cc1cccc(C(=O)NC(=S)NCc2ccccc2)c1 do in these assays?
Nrf2 ARE act: 0%; ALOX12 inh: inconclusive; a7 integrin act: -18%; IL2 activator: -4; uPA surface inh: 2%

Results for CC(=O)N(C)/C=C1\Sc2ccccc2C1=O ?
Nrf2 ARE act: inconclusive; ALOX12 inh: 35µM*; a7 integrin act: 20%; IL2 activator: 0; uPA surface inh: 6%

Results for COCCn1cc2c3c(cccc31)CN(C(=O)c1cc(F)ccc1Cl)CC2 ?
ALOX12 inh: 25µM*

What do the screens show for `N=c1c(S(=O)(=O)c2ccc(Br)cc2)cc2c(=O)n3ccccc3nc2n1Cc1ccccc1`?
Nrf2 ARE act: 0%; ALOX12 inh: 1%; a7 integrin act: 23%; IL2 activator: -4; uPA surface inh: -5%

How did Cc1ccc2oc(=O)cc(CN3CCN(c4cccc(Cl)c4)CC3)c2c1 do in these assays?
ALOX12 inh: -2%

How did O=C1OC(/C=C/c2ccc(Cl)cc2Cl)=NC/1=C\c1cccs1 do in these assays?
Nrf2 ARE act: 1%; ALOX12 inh: 35µM*; a7 integrin act: -9%; IL2 activator: -1; uPA surface inh: 0%

How did Cc1ccc(N=CC=C2OC(C)(C)C(C)(C)O2)cc1 do in these assays?
Nrf2 ARE act: 23%; ALOX12 inh: 35µM*; a7 integrin act: -6%; IL2 activator: -3; uPA surface inh: -1%

Results for COc1ccc(OC)c(C2CCCCC2O)c1 (configuration not stated) ?
ALOX12 inh: 15%

How did CCOC(=O)Nc1nc(-c2ccc(F)cc2F)cs1 do in these assays?
Nrf2 ARE act: 6%; ALOX12 inh: -23%; a7 integrin act: -7%; IL2 activator: -1; uPA surface inh: 1%

Results for O=C(CN1CCN(C(=O)CCNS(=O)(=O)c2ccc(F)cc2)CC1)Nc1ccccc1Cl ?
ALOX12 inh: 5%

Results for CCOc1ccc(CSCCNC(=S)Nc2ccccc2)cc1 ?
Nrf2 ARE act: 5%; ALOX12 inh: 45µM*; a7 integrin act: -38%; IL2 activator: -1; uPA surface inh: 0%

How did COc1ccc(-c2sc3ccc(N4CCOCC4)cc3c2C#CCO)cc1 do in these assays?
Nrf2 ARE act: -3%; ALOX12 inh: 20µM*; a7 integrin act: -39%; IL2 activator: -4; uPA surface inh: -2%

What do the screens show for `CN(C)NC(=S)NC1CC2CCC1C2` (configuration not stated)?
Nrf2 ARE act: -1%; ALOX12 inh: 18µM*; a7 integrin act: -14%; IL2 activator: -2; uPA surface inh: -2%

Results for CC1(C)Cc2c(C#N)c(N3CCN(C(=O)c4ccco4)CC3)nc(-c3ccco3)c2CS1 ?
Nrf2 ARE act: 2%; ALOX12 inh: 2%; a7 integrin act: 14%; IL2 activator: -4; uPA surface inh: -8%

Results for CC(C)(C)c1cc(C(=O)NCCc2ccc(Cl)cc2)nn2cccc12 ?
ALOX12 inh: 3%[6.33 µM]

How did CC(C)c1ccc(Cn2ccc3c4c(N)nc(NC5CC5)nc4ccc32)cc1 do in these assays?
ALOX12 inh: 22µM*!

Results for CN1[C@@H](CCC(=O)N2CCc3ccccc32)CNC(=O)[C@@H]2[C@H]1CCN2CC(C)(C)C ?
ALOX12 inh: 27%[176 µM]

How did O=C(OCc1cc(=O)oc2cc(O)ccc12)c1n[nH]c2ccccc12 do in these assays?
ALOX12 inh: 25µM*

What do the screens show for `COc1ccccc1S(=O)(=O)N(C)C[C@@H]1Oc2cc(C#CCC(C)C)ccc2S(=O)(=O)N([C@H](C)CO)C[C@@H]1C`?
Nrf2 ARE act: 0%; ALOX12 inh: 0%; a7 integrin act: -25%; IL2 activator: -3

How did Cc1ccc(S(=O)(=O)/N=C(/NNC(=O)c2cccc(Cl)c2)c2ccccc2)cc1 do in these assays?
Nrf2 ARE act: inconclusive; ALOX12 inh: 4%; a7 integrin act: 4%; IL2 activator: 2; uPA surface inh: -4%

How did O=C(NCCC1=CCCCC1)c1coc(=O)c(Br)c1 do in these assays?
Nrf2 ARE act: 13µM*; ALOX12 inh: -18%; a7 integrin act: -39%; IL2 activator: -5; uPA surface inh: -11%

How did Nc1ccccc1SC(CC(=O)c1ccccc1)c1ccc([N+](=O)[O-])cc1 (configuration not stated) do in these assays?
Nrf2 ARE act: inconclusive; ALOX12 inh: inconclusive; a7 integrin act: 11%; IL2 activator: -3

What do the screens show for `Cc1oc(-c2ccccc2)nc1CC(=O)Nc1ccc(Cl)cc1Cl`?
ALOX12 inh: 7.9µM*

How did CC(C)N1C[C@H](O)C[C@H]1c1nnc2n1CCN(C(=O)c1ccsc1)CC2 do in these assays?
ALOX12 inh: 27%

What do the screens show for `COc1ccc(Cc2c(-c3ccccc3)nc3c4ccccc4ccn23)c(C)c1`?
Nrf2 ARE act: 5µM*; ALOX12 inh: -11%; IL2 activator: 3

What do the screens show for `CN(C)CCCN=c1cc(-c2ccccc2)oc2ccc(Cl)cc12`?
Nrf2 ARE act: 14µM*; ALOX12 inh: 35µM*; a7 integrin act: -12%; IL2 activator: -1; uPA surface inh: -25%

What do the screens show for `CC(=O)c1c(C)oc2c1cc(NS(=O)(=O)c1ccc(Br)cc1)c1ccccc12`?
Nrf2 ARE act: -1%; ALOX12 inh: -24%
